# JMJD2A Tudor inh: blocks the human JMJD2A Tudor domain; Potency, µM (titrated, usually from 114 µM), for the others: top-dose activity change, negative = inhibition, hits mostly inhibitors; AID 504339; AlphaScreen JMJD2A-Tudor / H3K4me3 peptide binding; 390,000 tested, 4.4% active; O75164; further: on the % scale 0 is the no-effect control and ±100 the full control effect; nearly all actives have a fitted effect of over 50% in size
# Sfp PPTase inh: Sfp phosphopantetheinyl transferase inhibition; Q9F4F7; Biochemical Sfp PPTase activity, qHTS; Potency, µM, without a hit: largest response in the series, negative = inhibition, actives largely listed as inhibitors; 310,000 tested, 3.5% active;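 further: the enzyme is Sfp with the accession as filed and its product quenches rhodamine fluorescence; 0% = enzyme reaction without inhibitor and -100% = no enzyme wells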
#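 Fluorescence-quenching assay with 15 nM Sfp, 5 uM rhodamine-CoA and 12.5 uM BHQ-2-labelled ybbR peptide in pH 7.6 Hepes/MgCl2 buffer. Enzyme was pre-incubated with compound for 15 min at room temperature. Rate was taken from the 30-min fluorescence change (525/598 nm).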
# HP1b chromo inh: inhibitors of HP1-beta chromodomain binding to methylated histone tails. Potency, µM (doses to about 114 µM), inactives show top-dose activity change, negative = inhibition, actives largely listed as inhibitors. 390,000 tested, 0.56% active. AID 540317. P83916. AlphaScreen HP1-beta / biotin-H3K9me3 peptide binding; further: nearly all actives have a fitted effect of over 70% in size
#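 Compound inhibition of the preformed complex between 50 nM HP1-beta and 50 nM biotinylated H3K9me3 peptide was read by AlphaScreen. Buffer was PBS pH 7.4 with 0.01% Tween-20. Incubations ran 30 min at room temperature, with 10 ug/mL donor/acceptor beads.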
# L3MBTL1 block: blocks human L3MBTL1; Q9Y468; AlphaScreen L3MBTL1–H3K9me1 peptide binding; Potency, µM (series often up to 57.1 µM), for inactives: at the top dose activity, negative = inhibition, hits mostly inhibitors; 230,000 tested, 0.66% active; AID 485360; further: on the % scale 0 is the no-effect control and ±100 the full control effect; nearly all actives have a fitted effect of over 60% in size
# Target sequence (Q9Y468 whole entry, looked up): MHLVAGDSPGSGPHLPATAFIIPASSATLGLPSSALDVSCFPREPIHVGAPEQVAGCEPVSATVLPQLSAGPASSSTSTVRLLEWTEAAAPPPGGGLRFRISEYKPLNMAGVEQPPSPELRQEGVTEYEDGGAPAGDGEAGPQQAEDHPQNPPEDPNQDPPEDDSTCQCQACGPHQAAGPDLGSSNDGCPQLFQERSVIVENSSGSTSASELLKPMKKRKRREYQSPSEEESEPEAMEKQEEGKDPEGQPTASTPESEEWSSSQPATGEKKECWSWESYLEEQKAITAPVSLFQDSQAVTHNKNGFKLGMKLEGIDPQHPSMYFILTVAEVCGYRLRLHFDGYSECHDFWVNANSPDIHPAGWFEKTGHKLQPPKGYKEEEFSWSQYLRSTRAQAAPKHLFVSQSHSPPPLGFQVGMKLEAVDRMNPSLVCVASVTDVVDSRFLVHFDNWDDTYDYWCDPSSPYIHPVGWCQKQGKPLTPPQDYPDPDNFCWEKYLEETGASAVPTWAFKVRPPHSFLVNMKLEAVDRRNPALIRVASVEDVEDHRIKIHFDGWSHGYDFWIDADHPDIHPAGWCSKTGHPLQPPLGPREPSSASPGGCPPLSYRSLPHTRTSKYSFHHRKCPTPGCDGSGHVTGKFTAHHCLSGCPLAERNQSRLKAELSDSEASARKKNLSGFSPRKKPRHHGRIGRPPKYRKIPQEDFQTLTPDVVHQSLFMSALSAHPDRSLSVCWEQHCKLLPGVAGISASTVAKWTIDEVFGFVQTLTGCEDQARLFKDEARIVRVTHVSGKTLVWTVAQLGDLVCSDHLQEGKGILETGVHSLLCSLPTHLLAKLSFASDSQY
#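 First, the protein-peptide complex forms for 30 min at room temperature (L3MBTL1 50 nM, biotinylated H3K9me1 peptide 75 nM). Next, compounds are pin-transferred and incubated 30 min. Finally, AlphaScreen beads are added and read after 30 min.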
# BAZ2B block: inhibitors of human BAZ2B bromodomain; AlphaScreen BAZ2B-H3K14Ac peptide displacement; Potency, µM (doses to about 114 µM), without a hit: at the top dose activity change, negative = inhibition, most hits filed as inhibitors; Q9UIF8; 360,000 tested, 4.4% active; further: on the % scale 0 is the no-effect control and ±100 the full control effect; nearly all actives have a fitted effect of over 60% in size
#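 BAZ2B (50 nM) with biotin-H3(5-23)K14Ac peptide (50 nM) in PBS pH 7.4, 0.01% Tween-20, preformed 30 min, then compound 30 min at room temperature; top concentration 110uM. AlphaScreen streptavidin donor/nickel chelate acceptor beads (10 ug/mL final), 20 min dark, signal read.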
# G9a block: G9a (human) methyltransferase inhibition; G9a H3K9 monomethylation, AlphaScreen, 2 h; Q96KQ7; Potency, µM (top dose mostly 102 µM), without a hit: top-dose activity, negative = inhibition, most hits filed as inhibitors; AID 504332; 350,000 tested, 8.8% active; further: on the % scale 0 is the no-effect control and ±100 the full control effect; nearly all actives have a fitted effect of over 75% in size
#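 G9a (20 nM) was preincubated 15 min with compound, then reacted 2 h at room temperature with 500 nM biotin-H3K9 peptide and 20 µM SAM. Monomethyl-H3K9 detected by AlphaScreen using anti-H3K9me1 antibody.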
# Starred values were filed as active, the others as inactive; ? = inconclusive; / = not tested or not shown; [ ] = dose if it differs, or a comment. The list is not random: actives were taken first. Their share in the collection is about 12%. The call rests on the fitted dose curve; in most records, active means well fitted curve in the direction sought with a large enough effect; inconclusive means small, poorly fitted or top-dose-only effect, or another doubt; inactive means no such curve, though single readings can be large; an effect the other way counts as inactive or inconclusive. Potency means the concentration at half of the fitted maximal effect.
SMILES,JMJD2A Tudor inh,Sfp PPTase inh,HP1b chromo inh,L3MBTL1 block,BAZ2B block,G9a block
Cc1ccc2nc(-c3ccc(NC(=O)Cc4ccccc4)cc3)sc2c1,8%,/,37%,/,3%,2%[59 µM]
CCCCc1nn2c(=O)cc(COC(=O)c3ccc(NC(=O)c4cccc(OC)c4)cc3)nc2s1,-17%,/,36%,/,-7%,-21%[59 µM]
CCc1nn(C(C)C(=O)N(C)Cc2ccccc2)c(=O)c2cc3occc3n12 (stereo unspecified),-8%,15%,36%,/,4%,?
CCCCn1c(=O)[nH]c(=O)c2c1nc(Cn1ncc(Cl)c(Cl)c1=O)n2CCC,?,8%,-27%[57 µM],/,3%,35µM*
CCN(CC)S(=O)(=O)c1ccc(O)c(NC(=O)c2ccc(N3CCOCC3)c([N+](=O)[O-])c2)c1,-19%,?,?,2%,-3%,7.1µM*
COC(=O)c1ccc(N2CCOCC2)c(NC(=O)Nc2cccc(OC)c2)c1,-8%,?,-2%,2%,5%,45µM*
Clc1ccc2c(c1)-c1nnc(Br)n1-c1ccccc1S2,-9%,-5%,3%,?,-4%,10µM*
COc1ccc(C(=O)NC(=S)Nc2ccc(N3CCOCC3)cc2)cc1Cl,25µM*,-5%,?,/,22µM*,25µM*
COc1ccccc1NC(=O)CSc1nnc2ccc(-c3cccnc3)nn12,-15%,1%,14%,-3%,71µM*,40µM*
CC(Sc1nc(N)c2c3c(sc2n1)CSC(C)(C)C3)C(=O)Nc1ccccc1 (stereo unspecified),11µM*,-1%,?,-2%,-7%,-20%
COC(=O)c1ccccc1NC(=O)c1ccc(COc2cccc3ccccc23)o1,1%,56µM*,37%,/,1%,?
Cc1cccc(N2CCN(C(=S)c3ccc(-c4ccccc4[N+](=O)[O-])o3)CC2)c1,8.9µM*,?,16µM*,?,10µM*,11µM*
CC1(C)OC2C[C@](O)(C(N)=O)C[C@H](O)[C@H]2O1 (stereo partly specified),/,30%,/,/,/,-7%[2.33 µM]
COc1ccc(C(c2c(NC(C)=O)sc3c2CCCC3)N2CCN(CCO)CC2)cc1OC (stereo unspecified),-27%,8%,7%,-14%,-35%,?
Cc1ccc(NC(=O)c2ccc(-c3ccccc3)s2)cc1,-7%,/,22%,/,-2%,3%[59 µM]
COc1ccc(N2CCN(Cc3nc(N)nc(Nc4ccccc4OC)n3)CC2)cc1,56µM*,3%,-15%,?,28µM*,40µM*
COc1cccc(CN(C)CC(=O)Nc2cccc(S(=O)(=O)N(C)c3ccccc3)c2)c1OC,-24%,/,15%,/,/,/
CN1C(=O)C2(c3ccccc31)N(C)CC(c1ccccc1)C21SC(=S)N(Cc2ccco2)C1=O (stereo unspecified),?,-15%,-14%,-2%,5%,/
COc1cc2c(cc1OC)CN(C(=O)c1cccc([N+](=O)[O-])c1)CC2,50µM*,18%,-9%,2%,-11%,19%[12.7 µM]
CCCN1C/C(=C/c2ccc3c(c2)OCO3)C(=O)/C(=C/c2ccc3c(c2)OCO3)C1,22µM*,40µM*,?,-4%,50µM*,?
COc1ccc(-c2nc3cnccn3c2Nc2ccc(C)cc2)cc1,-26%,14%,32%,8%,?,3%[59 µM]
COc1ccc(NC(=O)c2csc(C)c2)cc1OC,-2%,-2%,25%,/,-3%,29%
CC1CN(c2ccccn2)C(C)CN1C(=S)Nc1ccccc1 (stereo unspecified),-15%,/,24%,/,/,/
O=C(CCCN1C(=O)c2ccccc2C1=O)Nc1nccs1,-7%,-8%,17%,/,-2%,?
OC[C@H]1NC[C@@H](O)[C@@H](O)[C@@H]1O,/,-15%,/,/,/,/
SMILES,JMJD2A Tudor inh,Sfp PPTase inh,HP1b chromo inh,L3MBTL1 block,BAZ2B block,G9a block
NS(=O)(=O)c1ccc(NC(=S)NCc2ccccc2)cc1,-22%,56µM*,?,-2%,0%,11µM*
OC(CNCc1ccco1)COc1ccccc1 (stereo unspecified),-20%,19%,33%,-2%,18%,-12%[59 µM]
CCc1c(C)sc(NC(=S)Nc2cccnc2)c1C(=O)OC,-7%[57.1 µM],20µM*,10%,-12%,13%,45µM*
COc1ccc(/C=N/Nc2ccc(C(=O)O)cc2)cc1OC,-17%,5%,38%,-4%,-11%,-36%
O=C(CCC(=O)N1CC2CCCN2c2ccccc21)NCc1ccccc1F (stereo unspecified),45µM*,/,35%,/,-32%,-26%[59 µM]
Cc1ccc(C(C)C)n1C(=O)OC(C)(C)C,/,5%,/,/,/,/
Cc1ccc(COc2ccsc2-c2n[nH]c(=S)n2C)cc1,4%,-30%,36%,0%,?,/
O=c1c2ccccc2c(-c2ccccc2)nn1-c1cc(Cl)ccc1[N+](=O)[O-],-29%[11.4 µM],14%,-11%,-13%,?,-8%[59 µM]
COc1ccc(NCc2cccn2-c2nnc(N3CCOCC3)s2)cc1OC,-24%,/,-2%,/,-2%[57.1 µM],?
CC1=C(C)CS(=O)N(c2ccc(S(N)(=O)=O)cc2)C1 (stereo unspecified),2%,25µM*,61%,-2%,1%,?
CC(=O)Nc1c(-c2cc(=O)oc3cc(C)ccc23)oc2ccccc12,-4%,1%,34%,/,9%,90%
CCN(CC)C(=O)CSc1nc2ncc(Br)cc2[nH]1,-20%,11%,34%,5%,8%,2%
COC(=O)CC(NC(=O)Nc1ccccc1F)c1ccc2c(c1)OCO2 (stereo unspecified),-10%,16%,46%,/,3%,-9%
CC(=O)[C@]1(O)CCC2C3CC(C)C4=CC(=O)C=CC4(C)[C@@]3(F)C(O)C[C@]21C (stereo partly specified),/,21%,/,/,/,?
Clc1nc(NCc2ccco2)c2[nH]cnc2n1,-2%[57.1 µM],/,5%[57 µM],/,/,/
COC(=O)C1=C(C)N(CC2CCCO2)C(=O)/C1=C\c1ccc(O)cc1 (stereo unspecified),35µM*,-29%,?,/,?,?

# High-throughput results as filed in PubChem BioAssay.
